In PubChem BioAssay (EPA / NIEHS):
“And” between values parts separate entries of the source, which are not always exact repeats. Identical values can stand only once. The source made the active and inactive calls. How the source made its calls: active means hit-call score of the fitted dose curve at least 0.9, where 1 is the maximum; inactive means score below 0.9.

Assay: IUF_NPC2a_radial_glia_migration_120hr: Leibniz Research Institute for Environmental Medicine (IUF) 120-hour Neural Progenitor Cell Migration Assay for Radial Glia Migration (NPC2a) (AID 2284298)
Method: IUF_NPC2-5 is a cell-based, multiplexed assay that uses hNPC, a human primary neural progenitor cells, with measurements taken at 72 or 120 hours after chemical dosing in a 96-well plate. Human neural progenitor cells (hNPC) are generated from human fetal brain cortex at gestational week (GW) 16-19. In the neural progenitor cell migration and differentiation assay (NPC2-5), hNPCs grown as spheres are plated on an extracellular matrix and migrate and differentiate out of the sphere core. The processes radial glia migration, neuronal and oligodendrocyte migration as well as neuronal differentiation, neuronal morphology and oligodendrocyte differentiation are studied using automated phase contrast imaging and automated fluorescence imaging in combination with high content image analysis. In parallel, the cell viability is assessed using an alamar blue viability assay and the cytotoxicity using a lactate dehydrogenase dependent membrane integrity assay.IUF_NPC2a_radial_glia_migration_120hr is one of 12 assay components measured from the IUF_NPC2-5 assay. The migration distance of radial glia at 120 hr is assessed in um from the edge of the sphere core to the edge of the migration area based on fluorescent images of Hoechst-positive nuclei. With the identification of each nucleus position around the sphere core, migration-related parameters can be calculated. First, a nuclei density distribution is calculated for which an algorithm determines relatively more and less dense nuclei areas. This calculation identifies the sphere core by the densest nuclei area in the image. The algorithm further assumes that nuclei density decreases from the sphere core to the periphery. When the nuclei density hits a pre-defined threshold, the outer boundaries of the migration area are determined and the sphere itself is mapped out in a polynomial bounding box. Derived from this box, the size of the migration area and the migration distance are calculated for each well.Data from the IUF_NPC2a_radial_glia_migration_120hr component was analyzed at the endpoint IUF_NPC2a_ radial_glia_migration_120hr in the positive analysis fitting direction relative to DMSO as the negative control and baseline of activity. Using a type of migration reporter, gain or loss-of-signal activity can be used to understand developmental effects.
Culture protocol: After the cell expansion period the cells are cultured for up to four weeks in which they are passaged every week as described in 3.6. Between one to three days after passaging spheres at a size of 0.3 mm are picked for the test method. For the assessment of neural progenitor cell migration and differentiation, the spheres are plated on poly-D-lysine/laminin coated 96-well flat bottom plates in differentiation medium (N2) to initiate migration and differentiation. Thereby one 0.3 mm big sphere is plated in the middle of a well. The differentiation medium consists of DMEM and Ham's F12 at a ratio of 3 to 1 supplemented with 1% N2 and 1% penicillin and streptomycin. Within 5 days NPCs radially migrate out of the sphere core and differentiate into radial glia cells (nestin positive), neurons (TUBB3 positive), oligodendrocytes (O4 positive) and astrocytes (GFAP positive). Cultivation during the test method is performed at 37C and 5% CO2 at a ph of 7.2-7.6.Exposure: 0.3 mm big hNPC are plated in the already prepared test conditions. Exposure starts at day 0 of differentiation and is continued over five days of differentiation until the experiment is terminated. Cells are fed with fresh medium at day 3 of differentiation. Therefore, half of the test condition solution (e.g. solvent control or compound dilution) is replaced by freshly prepared test condition solution.Test Method: Migration distance and cytotoxicity is determined after 72 hours based on brightfield images of each well. The assay is terminated by the assessment of cell viability and cytotoxicity as well as cell fixation after 120 h. […]

Question: With `CCC(C)(C)C(=O)OC1=C(c2ccc(Cl)cc2Cl)C(=O)OC12CCCCC2` as the compound, how does the outcome read?
Answer: inactive

Question: For `O=C(O)C(F)(F)C(F)(F)C(F)(F)C(F)(F)C(F)(F)C(F)(F)C(F)(F)F`, which outcome is on record?
Answer: inactive

Question: For `CC[C@H](C)[C@H]1O[C@]2(C=C[C@@H]1C)C[C@@H]1C[C@@H](C/C=C(\C)[C@@H](O[C@H]3C[C@H](OC)[C@@H](O[C@H]4C[C@H](OC)[C@@H](O)[C@H](C)O4)[C@H](C)O3)[C@@H](C)/C=C/C=C3\CO[C@@H]4[C@H](O)C(C)=C[C@@H](C(=O)O1)[C@]34O)O2` (tested in a mixture with another compound), which AC50 is on record?
Answer: 3.4 µM (active)

Question: With `COP(=S)(OC)Oc1ccc([N+](=O)[O-])cc1` as the compound, how does the outcome read?
Answer: inactive

Question: For `O=[N+]([O-])/N=C1\NCCN1Cc1ccc(Cl)nc1`, which outcome is on record?
Answer: inactive

Question: For `O=C(O)COc1ccc(Cl)cc1Cl`, which outcome is on record?
Answer: inactive

Question: Which outcome does the source give for `CNC(=O)CSP(=S)(OC)OC` here?
Answer: inactive

Question: Which outcome does the source give for `CC1(C)C(C=C(Cl)Cl)C1C(=O)OC(C#N)c1ccc(F)c(Oc2ccccc2)c1` (stereo not drawn) here?
Answer: inactive

Question: With `CC1(c2ccc(Oc3ccccc3)cc2)OC(=O)N(Nc2ccccc2)C1=O` (stereo not drawn) as the compound, how does the AC50 read?
Answer: 5 µM (active)

Question: Which AC50 does the source give for `O=S1OCC2C(CO1)C1(Cl)C(Cl)=C(Cl)C2(Cl)C1(Cl)Cl` (stereo not drawn) here?
Answer: 13.1 µM (active)

Question: Which AC50 does the source give for `COP(=O)(OC)OC=C(Cl)Cl` here?
Answer: 40 µM (active)

Question: For `O=S(=O)(O)C(F)(F)C(F)(F)C(F)(F)C(F)(F)C(F)(F)C(F)(F)C(F)(F)C(F)(F)F`, which AC50 is on record?
Answer: 79.3 µM (active) and 16 µM (active)

Question: Which outcome does the source give for `CC(C)N(C(=O)COc1nnc(C(F)(F)F)s1)c1ccc(F)cc1` here?
Answer: inactive
